Experimental data taken from PubChem BioAssay AID2501 (Southern Research Specialized Biocontainment Screening …, 2010).
The whole screen tested about 2,200 compounds, of which about 1,200 (55%) were called active. No cut-off is given here; in the data, nearly all actives have IC50 up to about 92 µM. So high a share suggests a set chosen from earlier hits. This is one part of the list.

Test: counter assay for TAg ATPase ADP read-out – biochemical, ADP-Hunter, fluorescence, counter-screen (AID 2501);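 note: purified T antigen ATPase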;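 for inhibition: 0% = enzyme with vehicle and 100% = reference inhibitor wells; higher means more inhibition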
Settings: series mostly up to 100 µM; inhibition: at the top concentration
For `COc1cc(-c2cc(=O)c3ccccc3o2)ccc1O`, the IC50 was 3.14 µM (active).
With `O=C1c2c(O)cc(O)cc2O[C@H](c2ccc(O)c(O)c2)[C@H]1O` the IC50 was 5.9 µM (active).
With `O=C(COc1ccc2ccccc2c1)Nc1ccc(Cc2ccncc2)cc1` the “inhibition” value was -35.1% (inactive).
For `COC/C=C/C1=CC2=CC(=O)C(C)(OC(=O)CCC(=O)OC)C(=O)C2=CO1` (configuration not stated), the “inhibition” value was 2.78% (inactive).
For `O=C1/C(=C/C=C/c2ccco2)SC(=S)N1NS(=O)(=O)c1ccccc1`, the “inhibition” value was 22.8% [at 12.5 µM] (inactive).
For `CC(=O)c1ccc2c3c(cccc13)C(=O)N(c1c(C)nn(C)c1C)C2=O`, the “inhibition” value was -5.47% (inactive).
For `COc1cc(/C=C2/C(C)=C(C#N)c3nc(N)c(C#N)c(C)c32)ccc1OCC(=O)O`, the “inhibition” value was 16.5% (inactive).
For `NNC(=O)c1sc2cc(C(F)(F)F)cnc2c1-c1ccccn1`, the “inhibition” value was -6.44% (inactive).
In the case of `O=C(CC1SC(=O)NC1=O)Oc1ccc(/C=N/NC(=O)c2ccccc2O)cc1` (configuration not stated), the IC50 is reported as 50.6 µM (active).
In the case of `Cc1ccc(CNc2ccc3c(c2)ncn3C(C)C)cc1`, the IC50 is reported as 12.7 µM (active).
In the case of `Cn1ccnc1SCC(=O)Nc1cccc(C(F)(F)F)c1`, the “inhibition” value is reported as 21% (inactive).
In the case of `Cc1cc([N+](=O)[O-])nn1CC(=O)NCc1ccccc1`, the “inhibition” value is reported as -19.7% (inactive).
For `Nc1c(-c2ccccc2)c(CN2CCOCC2)nn1-c1ccc(F)cc1`, the “inhibition” value was -7.99% (inactive).
In the case of `Oc1ccc(-c2cn3ccccc3n2)cc1O`, the IC50 is reported as 5.62 µM (active).
In the case of `CCCNC(=O)c1ccc(CNc2c(N3CCC(C(=O)OCC)CC3)c(=O)c2=O)cc1`, the “inhibition” value is reported as -20.8% (inactive).
In the case of `CCOc1ccccc1NC(=O)COC(=O)c1cccc(-c2ccc(OC(C)=O)cc2)c1`, the “inhibition” value is reported as 24.5% (inactive).
With `CC(=O)Oc1ccc(C(=O)OCC(=O)c2c(N)n(C)c(=O)n(C)c2=O)cc1OC(C)=O` the IC50 was 5.13 µM (active).
In the case of `Nc1nc(Sc2c([N+](=O)[O-])cc(C(F)(F)F)cc2[N+](=O)[O-])n[nH]1`, the “inhibition” value is reported as 0.27% (inactive).
In the case of `CC(=O)NCCc1c[nH]c2ccc(O)cc12`, the IC50 is reported as 7 µM (active).
In the case of `CN(C)C=NC1=NN(c2cccc(C(F)(F)F)c2)CC1`, the IC50 is reported as 5.93 µM (active).
For `O=C(O)CCNc1ccc(NCCC(=O)O)c2c1C(=O)c1ccccc1C2=O`, the IC50 was 7.52 µM (active).
In the case of `N#Cc1c(-c2ccco2)c2c([nH]c1=S)CCCC2`, the IC50 is reported as 95.5 µM (active).
For `CNS(=O)(=O)c1cc(NC(=O)CCCNC(=O)c2ccc(Cl)cc2)ccc1C`, the “inhibition” value was 7.77% [at 50 µM] (inactive).
For `O=C(CN1CCN(c2ccc(O)cc2)CC1)Nc1ccc2c(c1)OCCO2`, the IC50 was 6.55 µM (active).
In the case of `CC(=O)c1cccc(NC(=O)N2CCCC2C(=O)NCc2ccccc2)c1` (configuration not stated), the “inhibition” value is reported as -22.4% (inactive).
For `N#C/C(=C\c1ccc(O)c(O)c1)C(=O)NCCCc1ccccc1`, the IC50 was 8.38 µM (active).
For `O=C(Nc1nc(-c2ccco2)c(-c2ccco2)s1)c1ccco1`, the “inhibition” value was 6.22% (inactive).
In the case of `CCCC1=NN2C(=N)/C(=C\c3ccc(SCc4ccco4)o3)C(=O)N=C2S1`, the “inhibition” value is reported as 28.8% (inactive).
With `CC(C(=O)Nc1ccccc1Cl)N(c1ccccc1)S(C)(=O)=O` (configuration not stated) the “inhibition” value was 15.5% (inactive).
For `CCS(=O)(=O)c1ncc(Cl)c(C(=O)Nc2ccc(S(=O)(=O)N3CCCC(C)C3)cc2)n1` (configuration not stated), the “inhibition” value was -5.26% (inactive).
For `CC(C)(C)c1cc[n+](C2=C([O-])c3ccccc3C(=O)/C2=N\S(=O)(=O)c2ccccc2)cc1`, the “inhibition” value was -13.2% (inactive).
In the case of `O=C(Nc1cccc(N2C(=O)C=CC2=O)c1)c1cccs1`, the “inhibition” value is reported as -19% (inactive).
For `CC(=O)Nc1sc(N/N=C\c2ccco2)nc1-c1cccs1`, the IC50 was 74 µM (active).
In the case of `O=C(CCN1C(=O)/C(=C\C=C\c2ccccc2)SC1=S)Nc1ccc(C(=O)O)cc1`, the “inhibition” value is reported as -19.9% (inactive).
With `CCOc1cc(/C=C/c2cc(C(F)(F)F)[nH]c(=O)n2)ccc1O` the IC50 was 6.98 µM (active).
With `Cc1cc(-c2nnc(SCc3ccccn3)o2)no1` the “inhibition” value was -8.85% (inactive).
In the case of `Cc1ccnc(-n2sc3ccccc3c2=O)n1`, the IC50 is reported as 9.06 µM (active).
In the case of `Cc1c(CCO)c(=O)n(C)n1C(=O)c1ccc(Cl)cc1`, the “inhibition” value is reported as 11.2% (inactive).
In the case of `O=C1NN(c2ccccc2)C(=O)/C1=C\c1ccc(-c2cc([N+](=O)[O-])ccc2O)o1`, the IC50 is reported as 6.89 µM (active).
In the case of `CCN=C(Nc1ccc2c(c1)OCO2)SC1CC(=O)N(c2ccc(OC)cc2)C1=O` (configuration not stated), the “inhibition” value is reported as -27.4% (inactive).
With `CCN(CC)c1ccc(NC(=O)CSc2nnc3nc(C)cc(C)n23)cc1` the IC50 was 2.92 µM (active).
For `Oc1ccc2ccccc2c1C=Nc1ccc(N2CCOCC2)cc1`, the IC50 was 2.74 µM (active).
In the case of `CCSS(=O)(=O)c1cccc2cccnc12`, the “inhibition” value is reported as -2.66% (inactive).
In the case of `CCOC(=O)c1[nH]nc(-c2cc(CC)c(O)cc2O)c1-c1cscn1`, the IC50 is reported as 7.84 µM (active).
For `COc1ccc(S(=O)(=O)c2c(N)n(Cc3ccco3)c3nc4ccccc4nc23)cc1`, the “inhibition” value was -2.25% (inactive).
In the case of `Cc1ccc(C(=O)C2CCN(CC(=O)Nc3ccc(N(C)C)cc3)CC2)cc1`, the IC50 is reported as 6.37 µM (active).
With `Cc1coc2c1C(=O)C(=O)c1c-2ccc2c(C)cccc12` the “inhibition” value was -32.7% (inactive).
For `O=C(c1ccco1)N1CCCC(Nc2ccc3c(c2)OCCO3)C1` (configuration not stated), the IC50 was 13.5 µM (active).
In the case of `CCc1c(C)nc2ncnn2c1N1CCCC(C(=O)Nc2cc(F)ccc2C)C1` (configuration not stated), the “inhibition” value is reported as 8.93% (inactive).
In the case of `CC(=O)c1cccc(S(=O)(=O)N2CCCC(c3nc(-c4ccc(C)o4)no3)C2)c1` (configuration not stated), the “inhibition” value is reported as 3.94% (inactive).
In the case of `CCOC(=O)CNc1c(-c2ccc(O)cc2)nc2ccc(Cl)cn12`, the IC50 is reported as 2.95 µM (active).
With `O=C1CSC(=Nc2ccc(O)cc2)N1c1ccc(O)cc1` the IC50 was 3.6 µM (active).
